From PubChem BioAssay (NCI)
About 83,000 compounds went through this panel and 20% of them were active in at least one assay; those are over-represented in the sample as a whole.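 Growth was measured after 48 h exposure to one concentration of compound in 96-well plates. Values under 10 count as active.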 Calls of active or inactive are those of the source.

test system: UACC-62 melanoma; test: NCI-60 one-dose screen, 48 h (100 = growth as untreated, 0 = no growth, -100 = all killed); conditions: 10 µM
Protocol: Growth inhibition of the UACC-62 human tumor cell line is measured as a screen for anti-cancer activity. Cells are grown in 96 well plates and exposed to the test compound for 48 hours. Compounds are tested at a single concentration, which is 10^-5 M for most compounds. The reported endpoint is percent growth (GI% or GIPRCNT), where numbers from 0 - 100% represent growth inhibition, and numbers from -100% - 0 represent cell death. For example, a value of 40 represents 60% growth inhibition. A value of 0 means no net growth occurred over the course of the experiment. A value of -40 indicates 40% of cells at the beginning of the experiment died by the end of the experiment. A value of -100 means all cells are dead at the end of the experiment.
NCI-60 Human Tumor Cell Lines Screen was performed using the standard one-dose NCI protocol, which is described in more detail at https://dtp.cancer.gov/discovery_development/nci-60/default.htm.
Compounds with GIPRCNT values below 10 were considered active. Activity score was based on GIPRCNT using the following formula: […]
Score is 0 for GIPRCNT values of 100 or above, 50 for GIPRCNT values of 0, and 100 for GIPRCNT values of -100.

SMILES | growth
O=C1NC(=NC23CC4CC(CC(C4)C2)C3)N/C1=C\c1ccc2ncccc2n1 | -64.4% (active)
O=C(NO)c1ccc(Cn2ccc3c(NCc4ccccc4)ncnc32)cc1 | -43.3% (active)
O=C(CSc1nnc(-c2c[nH]c3ccccc23)n1-c1ccccc1)Nc1ccc(C(=O)/C=C/c2ccccc2Cl)cc1 | 72.1% (inactive)
CC(C)(C)c1ccc(NCc2cn(-c3ccc(C(=O)O)cc3)nc2-c2ccc(C#N)cc2)cc1 | 8.63% (active)
Cc1cc2nc3c4ccccc4n(CCO)c3nc2cc1C | 73.8% (inactive)
COC1=C[C@@]23CCC(=O)N2CCc2cc4c(cc2[C@H]3[C@H]1OC(=O)C(C)(C)O)OCO4 | 89.1% (inactive)
O=C(NO)c1ccc(-c2nc3ccc4[nH]ncc4c3c3c2CCCC3)cc1 | -65.8% (active)
CN1CCCN(Cc2ccc(C(=O)Nc3cccc(Nc4ccc5cc(O)ccc5n4)c3)cc2C(F)(F)F)CC1 | 88.1% (inactive)
O=C(c1ccccc1)n1ccc(-c2cc3cc(Br)ccc3oc2=O)n1 | -21.1% (active)
O=c1oc2ccc(-c3ccc(F)cc3F)cc2c(=O)n1-c1ccc(F)cc1 | -50.2% (active)
Cc1ccc([N+](=O)[O-])c(C(=O)Nc2ccc(-c3ccc4c(c3)NC(=O)/C4=C\c3ccc[nH]3)cc2)c1 | 39.5% (inactive)
CC(=O)Nc1ccc(-c2cn(-c3cccc(C(=O)Nc4cc(CN5CCOCC5)cc(C(F)(F)F)c4)c3)nn2)cn1 | -98.1% (active)
Cc1cccc(NC(=O)CSc2nc3ccc(F)cc3c(=O)n2-c2ccc(Cl)cc2)c1C | 80.8% (inactive)
O=C(CSc1nnc(-c2ccc3nc(-c4ccc(Cl)cc4)[nH]c3c2)o1)Nc1ccc(Cl)cc1 | -87.1% (active)
CC(=O)NCC1=C(C)C=C2C(=O)[C@](C)(O)C3(CC3)C(C)=C21 | -91% (active)
Brc1ccc(/C=N/Nc2ncnc3sc4c(c23)CCN(Cc2ccccc2)C4)cc1 | 90.3% (inactive)
O=C(c1ccc(O)cc1)C1[C@H](c2ccc(Br)cc2)[C@@H](c2ccccc2)NC12C(=O)Nc1ccc(Br)cc12 (stereo not given in full) | -35.7% (active)
CCN(CC)CCOc1ccc(C(=C(C)c2ccccc2)c2ccc(OCCN(CC)CC)cc2)cc1 | -86.5% (active)
Cn1cc(/C=N/Nc2ccnc3cc(Cl)ccc23)c2ccccc21 | -66.1% (active)
N[C@@H](CSSC[C@H](N)C(=O)Nc1ccc(OCC2CCCC2)cc1)C(=O)Nc1ccc(OCC2CCCC2)cc1 | -99.7% (active)

SMILES | growth
CCCCCCCCCCCCCCCCCCCC(=O)NCCc1c[nH]c2ccc(OC(=O)NOCCOCCOCCOCCOCCOCCOCCOCCOCCOCCOCCOCCOCCOCCOCCOCCOCCOCCOCCOCCOCCOCCOC)cc12 | -69.4% (active)
N#Cc1c(NC(=O)c2ccc(C(F)(F)F)c(Cl)c2)sc2c1CCC(=O)C2 | -78.9% (active)
CC(=O)OC[C@@]1(C)C2CC[C@]3(C)C(CC=C4C5CC(C)(C)CC[C@]5(C(=O)Nc5ccccc5)CC[C@]43C)[C@@]2(C)C[C@@H](OC(C)=O)[C@@H]1OC(C)=O (stereo not given in full) | 31% (inactive)
COc1ccc(C(=O)/C=C/c2ccc(Cl)c(C(F)(F)F)c2)cc1S(N)(=O)=O | -98.7% (active)
CCOc1ccc(Nc2nc3ccccc3nc2Nc2ccc(OCC)cc2)cc1 | 73.3% (inactive)
O=C(Nc1cccc(C(F)(F)F)c1)c1cncc(C#Cc2cnc3cccnn23)c1 | 35.4% (inactive)
COc1ccc(N(C)c2cc(C#N)nc3ccccc23)cc1/C=C/C(=O)NO | -72.2% (active)
CCCCSc1nc(Nc2ccc(/C(C)=N/NC(N)=S)cc2)c(C#N)c(-c2ccc(F)cc2)n1 | 49.3% (inactive)
COc1ccc(-c2ccc(/C=N/NC(=O)c3[nH]c4ccc(Br)cc4c3-c3ccccc3)o2)cc1 | 30.4% (inactive)
O=C(O)CCCCCCCCCCN1C(=O)/C(=C/c2cnc(-c3ccccc3)s2)SC1=S | 76.4% (inactive)
CN(CCO)c1oc(-c2ccccc2)nc1[P+](c1ccccc1)(c1ccccc1)c1ccccc1 | -30.2% (active)
COc1nccnc1NS(=O)(=O)c1ccc(NC2=C(Cl)C(=O)c3nc(C)ccc3C2=O)cc1 | 101% (inactive)
Cc1cc(=O)oc2cc(OCCCCOc3ccc(/C=C/C(=O)Nc4cccc(Cl)c4)cc3)ccc12 | 75.3% (inactive)
Nc1nnc(-c2c[nH]c3ncccc23)c(-c2c[nH]c3ccc(Br)cc23)n1 | 33.8% (inactive)
N#Cc1c(-c2ccc(Cl)cc2)cc(-c2ccccc2)nc1OCc1ccccc1 | 62.3% (inactive)
Oc1ccc(/C=C2\CCCc3cc4ccc(O)cc4[o+]c32)c(O)c1 | 25% (inactive)
CC(=O)c1cc(C(=O)c2ccc3c(c2)NC(=O)CO3)n2ccc3ccccc3c12 | 94.7% (inactive)
COc1ccc2nc(Cl)c(-c3cc(-c4ccccc4)nc(N)n3)cc2c1 | 28.4% (inactive)
O=S(=O)(Nc1ncccn1)c1ccc(-n2c(-c3ccccc3)nc(-c3ccccc3)c2-c2ccccc2)cc1 | 83.7% (inactive)
CN(C)c1ccc(/C=C/C(=O)c2ccc(NC(=O)CN3C(=O)NC(C)(c4ccccc4)C3=O)cc2)cc1 (stereo not given) | 46.6% (inactive)
